Most compounds without a hit are left out; they make up all but 3.1% or so of the library.
S1P3 antagonist: S1P3 (human) receptor antagonism. 170,000 tested, 0.27% active. CHO S1P3 NFAT-BLA reporter, FRET fluorescence, antagonist mode. AID 485. inhibition, % at 4.98 µM. Q99500;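 active means inhibition above the plate cutoff, the mean inhibition of test wells on that plate plus 3 SD, cut at about 28% in these data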;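 further: cells challenged with S1P at its EC80 of 0.8 µM; blue over green emission ratio from cleaved BLA substrate after 4 h stimulation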
Target sequence (Q99500 whole entry, looked up): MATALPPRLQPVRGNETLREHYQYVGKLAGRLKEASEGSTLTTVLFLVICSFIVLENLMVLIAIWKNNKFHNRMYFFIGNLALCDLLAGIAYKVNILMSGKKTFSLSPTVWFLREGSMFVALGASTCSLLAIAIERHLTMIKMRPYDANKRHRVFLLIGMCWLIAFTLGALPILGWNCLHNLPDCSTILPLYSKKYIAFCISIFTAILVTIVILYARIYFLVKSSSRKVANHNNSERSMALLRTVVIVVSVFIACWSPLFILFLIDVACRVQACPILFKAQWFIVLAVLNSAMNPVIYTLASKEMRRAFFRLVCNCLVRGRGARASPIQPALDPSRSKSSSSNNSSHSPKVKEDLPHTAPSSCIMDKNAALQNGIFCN
KCC2 mod: KCC2 (human) Cl- transport modulation. 190,000 tested, 2.2% active. B-score of Tl+ flux slope (higher = more flux/activation; lower = inhibition) at 10 µM. KCC2 cells, thallium flux FluoZin-2 fluorescence. AID 1456. Q9H2X9;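 active means thallium flux slope and its plate-corrected score both differing from the plate sample mean at a set confidence after two filtering rounds, in either direction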;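 further: slope of fluorescence scaled to starting intensity during 10 to 20 s after thallium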
EP2 modulator: modulators of human EP2 prostaglandin E2 receptor | P43116 | EP2-expressing cells, cAMP HTRF FRET, PGE2 co-stimulation | induction, % at 25 µM | 260,000 tested, 0.83% active | AID 940;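 active means compounds whose cAMP rise, as percent of the full-agonist control response, exceeds 60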;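 further: rat C6 glioma line stably carrying human EP2 under a CMV promoter; the protocol text gives 20 µM as final concentration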
PGE2 EP2 inh: blocks the human prostaglandin E2 receptor EP2; C6 glioma cells expressing human EP2, cAMP TR-FRET; cells stimulated with saturating PGE2; inhibition, % at 25 µM; 260,000 tested, 0.52% active; P43116;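 active means percent inhibition above 40 after rounding to a whole number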;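 further: rat C6 glioma host cells with rolipram phosphodiesterase inhibitor present; the protocol text gives 20 µM as final concentration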
Hits are given with their value; – = inactive; · = no result given; ! = repeats disagree.

SMILES | S1P3 antagonist | KCC2 mod | EP2 modulator | PGE2 EP2 inh
C/C(N)=C(/C#N)C(=O)COC(=O)c1ccccc1Cc1ccccc1 | – | – | 62.6 | –
O=C(Nc1nccs1)NC(C(F)(F)F)C(F)(F)F | · | – | – | –
Cc1cccc(Cn2c(NCCO)nc3c2c(=O)[nH]c(=O)n3C)c1 | · | · | – | –
CC(CNC(=O)C1(C)CC(c2ccccc2)=NO1)n1cncn1 (configuration not stated) | · | · | – | –
Cc1sc2nc[nH]c(=S)c2c1-c1ccccc1 | – | 30.7 | – | –
CC(=O)N1CCN(c2ccccc2N)CC1 | · | · | – | –
COc1ccc(-c2nnc(NC(=O)c3ccc(S(=O)(=O)N4CCCc5ccccc54)cc3)o2)cc1 | – | 12.5 | – | ·
CC(=O)c1cccc(N(CC(=O)NC2CCCCC2)C(=O)c2ccc(C)s2)c1 | · | · | – | –
CC1=NOC(=O)/C1=C/c1ccc(O)cc1 | – | · | – | –
Cc1ccc(O)c(C2=Nc3ccccc3N=C(c3ccco3)C2)c1 | · | – | 63.0 | –
Cc1nc2sc3c(c2c2nnc(SCC(=O)N4CCCCC4C)n12)CCC(C)C3 (configuration not stated) | · | · | – | –
CCc1ccccc1Nc1c([N+](=O)[O-])c(=O)oc2ccccc12 | · | · | – | –
O=C(COc1ccccc1Cl)NC(=S)N1CCc2ccccc21 | · | 37.1 | – | –
O=C(CSc1nc(-c2ccco2)cc(C(F)(F)F)n1)Nc1ccc(Br)cc1 | · | · | – | –
CC(C)[C@H](Cn1nnc2ccccc21)NC(=O)c1ccccn1 | · | · | – | ·
Nc1c(C(=O)N2CCOCC2)ccc2c1C(=O)c1ccccc1C2=O | · | · | – | –
COc1ccccc1C1C(C#N)=C(SCC(=O)Nc2ccc(Br)cc2)NC(=O)C1C#N (configuration not stated) | · | · | – | –
Cc1nc2ccc(NC(=O)c3cc([N+](=O)[O-])cc([N+](=O)[O-])c3Cl)cc2s1 | – | – | – | 121.2
CC(C)[C@@H](Cn1nc(C2CC2)ccc1=O)NC(=O)C1(c2ccc(Cl)cc2)CCCC1 | · | · | – | ·
CN1[C@@H](C(=O)NCC23CC4CC(CC(C4)C2)C3)C[C@@H](c2ccco2)NS1(=O)=O | · | · | – | ·
COc1ccc(OC)c(N=c2oc3ccccc3cc2C(=O)Nc2nccs2)c1 | · | · | – | –
COCCn1c(=NC(=O)C2COc3ccccc3O2)sc2cc(S(N)(=O)=O)ccc21 (configuration not stated) | – | – | – | 58
CCCCCSc1nc2c(c(=O)[nH]c(=O)n2C)n1CCc1ccccc1 | 102.2 | · | · | –
Cc1onc(-c2ccccc2Cl)c1C(=O)Nc1sc2c(c1C(N)=O)CCC(C)C2 (configuration not stated) | · | – | 61.8 | ·
CC1=CSC2=NC(=O)/C(=C\c3cccn3-c3ccccc3)C(=N)N12 | – | – | – | –
SMILES | S1P3 antagonist | KCC2 mod | EP2 modulator | PGE2 EP2 inh
CCCn1cc(CN2CCn3c(CO)nnc3C2)c2ccccc21 | · | · | – | –
COc1cc(NC(=O)CSc2nc3c(c(=O)n(C)c(=O)n3C)n2C(C)C)cc(OC)c1 | · | · | – | –
N#CC1=C(N)SC(N)=C(C#N)C1CCc1ccccc1 | – | -3.1 | – | –
CCOC(=S)NC(=O)c1sc2ccccc2c1Cl | · | 74 | – | –
N#C/C(=C\NC(=S)c1ccncc1)c1nc2ccccc2s1 | · | · | – | 52.5
O=S(=O)(c1cccs1)N1CCN(CC(O)COC2CCCc3ccccc32)CC1 (configuration not stated) | 100 | – | – | ·
CCn1c(Cc2ccccc2)nnc1SCC(=O)Nc1cc(C)ccc1OC | · | · | – | –
CCOc1cc(/C=C2\C=C(c3ccc(Cl)cc3)OC2=O)ccc1OCC#N | · | · | – | –
COC(=O)c1ccc(Cn2nc([N+](=O)[O-])c(Cl)c2C)o1 | · | · | – | –
Oc1ccc(-c2nc3cnccn3c2NCc2cccs2)cc1 | · | · | – | –
Cc1cc(NC(=O)CSc2ccc(-c3ccc(Cl)cc3)nn2)no1 | · | · | – | –
COc1ccccc1NC(=O)CSc1nc2cc(C)ccc2cc1C#N | · | · | – | –
CCOC(=O)c1c(C)[nH]c(=S)c(C#N)c1-c1ccc(Cl)cc1 | – | 10.7 | – | –
CN(C)C(CNC(=O)C1(C)CC(c2ccccc2)=NO1)c1ccc2c(c1)OCO2 (configuration not stated) | · | · | – | –
COc1ccc2cc(C(c3nnnn3C3CCCC3)N3CCN(Cc4ccccc4)CC3)c(=O)[nH]c2c1 (configuration not stated) | · | · | – | –
O=C1ON=C(c2ccc(Cl)cc2)/C1=C/c1ccc(O)cc1 | – | – | – | 53.0
Cc1c(C(=O)NC(C(=O)OC(C)(C)C)C(C)C)sc2ncn(C)c(=O)c12 (configuration not stated) | · | · | – | –
COc1cc2c(cc1CCNS(=O)(=O)c1ccc3c(c1)OCCO3)CCC2 | · | · | – | –
CCOc1ccc2[nH]c(=O)c(CN(C(=S)NCc3ccccc3)C3CCCCC3)cc2c1 | · | · | – | –
COc1ccc(NC(=O)C(=O)NNC(=O)C(C)Oc2ccc(Cl)cc2Cl)cc1 (configuration not stated) | – | 76.3 | – | –
CC(NC(=O)/C(C#N)=C/c1ccc(Cl)c([N+](=O)[O-])c1)c1ccccc1 (configuration not stated) | – | – | – | 69
O=C(COc1ccccc1)NC(=S)Nc1cccc([N+](=O)[O-])c1 | – | 43.2 | – | –
CC1CC(C)CN(C(=O)Cn2nc(-c3ccncc3)oc2=O)C1 (configuration not stated) | · | · | – | ·
CCNC(=S)Nc1scc(-c2ccccc2)c1C(=O)OCC | – | 42 | – | –
Cc1cccc(C(=O)Nc2nnc(-c3ccco3)o2)c1 | – | – | – | –
SMILES | S1P3 antagonist | KCC2 mod | EP2 modulator | PGE2 EP2 inh
CC1CCN(c2ccccc2NC(=S)NC(=O)c2cccs2)CC1 | · | 9.48 | – | –
COc1ccc(CC(=O)N2CCN(c3ccccc3F)CC2)cc1OC | · | · | – | –
Cc1cc(C)c2c(SCc3ccc(Cl)cc3Cl)nc(N)nc2n1 | · | · | – | 47.1
C/C(N[O-])=C(\C)[N+]([O-])=[Co].CC(=N\[O-])/C(C)=N/[O-].C[CH-][C@@H](C)O.c1ccncc1 | · | · | – | 41.7
COc1ccccc1N1CCN(C(=O)C2CC=CCC2C(=O)O)CC1 (configuration not stated) | – | -3.57 | – | –
CC(C(=O)Nc1ccccc1Oc1ccccc1)c1ccccc1 (configuration not stated) | – | – | 64 | –
N=C(N)S[C@@H]1c2ccccc2-c2cc([N+](=O)[O-])ccc21 | · | · | – | 47.9
CN1CCN(S(=O)(=O)c2ccc(NC(=O)Nc3cccc(Cl)c3)cc2)CC1 | – | – | – | 43
CC(C)(C)NC(=O)CN(C(=O)CNC(=O)c1cccs1)c1ccc(F)c(Cl)c1 | · | · | – | –
CC(C)NC(=S)N/N=C/c1cc(Br)ccc1O | – | 5.9 | – | –
CC(=O)Nc1ccccc1C=C1c2ccccc2-c2ccccc21 | · | · | – | –
Cc1cc2cc3c(cc2nc1SCC(=O)c1ccccc1F)OCCO3 | · | · | 72.2 | –
COCCNC(=O)c1ccccc1NC(=O)CN1C(=O)c2ccccc2S1(=O)=O | · | · | – | –
